{
  "source": "PubChem BioAssay (EPA / NIEHS)",
  "note": "Records with an inconclusive call do not appear. Calls of active or inactive are those of the source. Rule for the calls: active = hit-call score of the fitted dose curve at least 0.9, where 1 is the maximum; inconclusive = response in the unintended direction; inactive = score below 0.9.",
  "data": [
    {"test_system": "rat Monoamine Oxidase, MAO-A, Peripheral (MAOAP), gene 29253", "experiment": "NVS_ENZ_rMAOAP: NovaScreen (NVS) Enzymatic Assay for rat Monoamine Oxidase, MAO-A, Peripheral (MAOAP) (AID 2283237)", "procedure": "NVS_ENZ_rMAOAP is a biochemical, single-readout assay that uses extracted gene-proteins from Rat liver mitochondrial membranes in a tissue-based cell-free assay. Measurements were taken 1.17 hours after chemical dosing in a 96-well plate.NVS_ENZ_rMAOAP is one of one assay component(s) measured or calculated from the NVS_ENZ_rMAOAP assay. It is designed to make measurements of enzyme activity, a form of enzyme reporter, as detected with scintillation counting signals by Lysate-based radiodetection technology.Data from the assay component NVS_ENZ_rMAOAP was analyzed into 1 assay endpoint. This assay endpoint, NVS_ENZ_rMAOAP, was analyzed in the positive analysis fitting direction relative to DMSO as the negative control and baseline of activity. Using a type of enzyme reporter, loss-of-signal activity can be used to understand changes in the enzymatic activity as they relate to the gene Maoa. Furthermore, this assay endpoint can be referred to as a primary readout, because this assay has produced multiple assay endpoints where this one serves a enzymatic activity function. To generalize the intended target to other relatable targets, this assay endpoint is annotated to the oxidoreductase intended target family, where the subfamily is monoamine oxidase.\nBinding assays used specific radioligands (tritiated, iodinated) with non-radioactive competitive displacement ligands in agonist or antagonist protocols (as indicated) and various reference compounds and inhibitors to titrate specific binding to receptors and transporters. Most enzyme assays (CYPs, kinases, phosphatases, proteases, HDACs) used recombinant protein and specific substrates (fluorescence mostly, some colorimetric and radioactive) and inhibitors, followed by a biochemical separation of substrate and product. All assays for the biochemical HTS were initially run in duplicate at a single concentration (10 uM for CYP450 assays and 25 uM for all others). […] Each assay was run with positive and negative controls, and concurrent controls on every plate. The follow-up (secondary) screen tested active chemical-pairs in concentration series, as well as a few additional assays not tested in the primary screen, some selected negative inactives, and several cases re-run in the concentration series for confirmatory purposes.", "values": [
      {"compound": "Nc1ccc2c(c1)C(=O)c1ccccc1C2=O", "AC50": "6.14 µM (active)"},
      {"compound": "CN1CCN(Cc2cc(-c3ccc4[nH]c(=O)oc4c3)co2)[C@@H](c2ccc(F)cc2)C1", "AC50": "18.2 µM (active)"},
      {"compound": "Oc1ccc2ccccc2c1", "AC50": "12.9 µM (active)"},
      {"compound": "CCCOC(=O)NCCCN(C)C", "outcome": "inactive"},
      {"compound": "Oc1ccc2c(c1)-c1ccccc1C2", "AC50": "4.45 µM (active)"},
      {"compound": "CN(C[C@@H](CC[N+]12CCC(C3CCCCC3)(CC1)CC2)c1ccc(Cl)c(Cl)c1)C(=O)c1cc(C(F)(F)F)cc(C(F)(F)F)c1", "AC50": "36.8 µM (active)"},
      {"compound": "O=C(c1ccc(O)cc1O)c1ccc(O)cc1O", "AC50": "0.935 µM (active)"},
      {"compound": "N#CSCSc1nc2ccccc2s1", "AC50": "25 µM (active)"},
      {"compound": "CN(C)c1ccc(N=NS(=O)(=O)O)cc1", "AC50": "21.1 µM (active)"},
      {"compound": "CSC(=O)c1cccc2nnsc12", "outcome": "inactive"},
      {"compound": "NCC1(Cc2noc(=O)[nH]2)CCCCC1", "outcome": "inactive"},
      {"compound": "CCc1cc(SCc2sc(-c3ccc(C(F)(F)F)cc3)nc2CN2CCN(c3ccc(OC)cc3)CC2)ccc1OCC(=O)O", "AC50": "25 µM (active)"},
      {"compound": "Oc1cc2ccccc2c2ccccc12", "AC50": "3 µM (active)"},
      {"compound": "O=C(O)c1cccc(C(=O)O)c1", "outcome": "inactive"},
      {"compound": "CCCCC(CC)C(=O)OCCOCCOCCOC(=O)C(CC)CCCC", "note": "(stereo not given)", "outcome": "inactive"},
      {"compound": "Cc1cc(SC2=C(O)C[C@@](CCc3ccc(N)cc3)(C(C)C)OC2=O)c(C(C)(C)C)cc1CO", "outcome": "inactive"},
      {"compound": "Nc1cccc(N)c1", "outcome": "inactive"},
      {"compound": "O=c1ccc2ccccc2o1", "AC50": "6.56 µM (active)"},
      {"compound": "CC[C@H](C)C(=O)O[C@H]1C[C@H](O)C=C2C=C[C@H](C)[C@H](CC[C@@H](O)C[C@@H](O)CC(=O)O)[C@H]21", "outcome": "inactive"},
      {"compound": "CCCN(CCC)c1c([N+](=O)[O-])cc(C(F)(F)F)c(N)c1[N+](=O)[O-]", "outcome": "inactive"},
      {"compound": "CCn1nc(C)c2c1C(=O)NCC(c1ccc(O)cc1)=N2", "AC50": "5.25 µM (active)"},
      {"compound": "O=C(O)CC(O)C(=O)O", "note": "(stereo not given)", "outcome": "inactive"},
      {"compound": "COc1ccc2cc(S(=O)(=O)N[C@H](CC(=O)N[C@H](Cc3ccc(CN4[C@H](C)CCC[C@@H]4C)cc3)C(=O)N(C)C(C)C)c3ccc4c(c3)OCO4)ccc2c1", "AC50": "36 µM (active)"},
      {"compound": "Cc1c(C(=O)O)c(O)cc2c1C(=O)c1c(O)c([C@@H]3O[C@H](CO)[C@@H](O)[C@H](O)[C@H]3O)c(O)c(O)c1C2=O", "outcome": "inactive"},
      {"compound": "CC(C)(c1ccc(O)cc1)c1ccc(O)cc1", "outcome": "inactive"},
      {"compound": "CCCCCCCC=O", "outcome": "inactive"},
      {"compound": "N=C(N)c1ccc(OCCCCCOc2ccc(C(=N)N)cc2)cc1", "AC50": "0.504 µM (active)"},
      {"compound": "c1ccc2[nH]c(-c3cscn3)nc2c1", "outcome": "inactive"},
      {"compound": "O=c1c(-c2ccc(O)cc2)coc2cc(O)cc(O)c12", "AC50": "3.49 µM (active)"},
      {"compound": "O=Cc1ccccc1C=O", "outcome": "inactive"},
      {"compound": "Fc1ccccc1[C@@H](F)COC1CCC(Nc2ncnc3[nH]ncc23)CC1", "note": "(stereo not given in full)", "outcome": "inactive"},
      {"compound": "O=C(N[C@@H](c1ccccc1)[C@@H]1CCCCN1)c1cccc(C(F)(F)F)c1Cl", "outcome": "inactive"},
      {"compound": "O=[N+]([O-])c1ccc(O)cc1", "AC50": "19.2 µM (active)"},
      {"compound": "Nc1cccc2c(N)cccc12", "AC50": "25 µM (active)"},
      {"compound": "Clc1cc(Cl)c2c(c1)N=C1CCCCCN1C2", "AC50": "4.96 µM (active)"},
      {"compound": "NCc1cccc(C2CCN(C(=O)c3ccc(C#Cc4ccccc4F)o3)CC2)c1", "AC50": "3.57 µM (active)"},
      {"compound": "CC(C)C(=O)Nc1ccc([N+](=O)[O-])c(C(F)(F)F)c1", "AC50": "10.4 µM (active)"},
      {"compound": "C[C@]12CC[C@@H]3c4ccc(O)cc4CC[C@H]3[C@@H]1CCC2=O", "outcome": "inactive"},
      {"compound": "Cc1cc(CCN2CCN(c3nsc4ccccc34)CC2)cc2c1NC(=O)CC2(C)C", "outcome": "inactive"},
      {"compound": "CCCOc1sc(C(=O)N2CCC(c3cc(CN)ccc3F)CC2)c(C)c1Br", "AC50": "2.6 µM (active)"}
    ]}
  ]
}
